From PubChem BioAssay
Only a sample is shown.
aSyn 5UTR act = Activators via SNCA 5'UTR binding, MLPCN; hit rate 7.1% among 300,000; activity score, % (tested at 7.5 µM), hits read low; alpha-synuclein 5'UTR reporter, activators screen; AID 1814; in the data active = activity score below about -60%
Active calls of the source: *.

SMILES | aSyn 5UTR act
O=C(O)c1cccc(-n2cc(-c3cccc(C(F)(F)F)c3)cn2)c1 | -128*
CS(=O)(=O)c1ccc2nc(NC(=O)c3ccccc3Br)sc2c1 | -104*
COc1ccc(-c2cc3ccccc3[nH]2)cc1 | -159*
CCOc1ccc(NC(=O)c2nccnc2CO)cc1 | -120*
CN(C)/C=N/C(=S)Nc1ccc(Cl)c(Cl)c1 | -66*
N#Cc1cnc2nc(SCc3ccccc3)nn2c1 | -149*
c1cncc(-c2csc(NCc3ccco3)n2)c1 | -92*
O=S(=O)(Nc1cccc(-c2ccc(N3CCCCCC3)nn2)c1)c1ccc(C(F)(F)F)cc1 | -88*
CCOC(=O)c1cn2nc(SCc3ccccc3)nc2nc1C | -105*
O=c1oc2ccccc2cc1-c1nc(-c2ccccc2)no1 | -131*
O=c1/c(=C\c2ccc3c(c2)OCO3)sc2n1CCCN=2 | -83*
CCN=C1S/C(=C\c2ccc(-c3cccc(C(=O)O)c3)o2)C(=O)N1CC | -69*
O=C(CSc1nnc(-c2ccccc2F)o1)N1CCCC1 | -76*
CCOc1ccc(-c2csc(NC(=O)c3ccco3)n2)cc1 | -126*
COc1ccc(C(=O)N=c2sc3c(C)ccc(OC)c3n2C)cc1OC | -295*
Cc1nn(-c2ccccc2)c2sc(C(=O)N(CC(=O)NC3CCCC3)Cc3ccco3)cc12 | -67*
O=C(Nc1ccccc1)c1ccc2ccccc2n1 | -178*
CC(C)c1ccc(C(=O)CSc2ncn[nH]2)cc1 | -137*
Cc1ccc(OCCNC(=O)c2ccc(C)cc2)cc1 | -148*
Cc1ccc(/C=N/n2cc(-c3ccccc3)[nH]c2=S)s1 | -169*
COc1ccc(NC(=O)c2cc(-c3ccccc3Cl)on2)cc1OC | -96*
O=C(NC(=S)NNC(=O)c1ccccc1O)c1ccco1 | -99*
COc1ccccc1N1CCN(c2ccc(-c3ccccc3)nn2)CC1 | 79
Cc1ccc(NC(=O)COc2ccccc2C=O)cc1Cl | -121*
Cc1cc(C(=O)Nc2ccc(N3CCOCC3)c(Cl)c2)c(C)o1 | -180*
SMILES | aSyn 5UTR act
CCC(=O)Nc1cccc(-c2nnc(-c3ccccc3)o2)c1 | -201*
O=[N+]([O-])c1ccc(-c2csc(NN=C3CCCC3)n2)cc1 | -177*
O=C(CCl)N(c1ccccc1)C1CCS(=O)(=O)C1 (stereo not given) | -109*
O=C(Nc1ccccc1)Nc1ccc(Oc2cccnc2)nc1 | -105*
O=C(NNC(=S)Nc1ccc(F)cc1F)c1ccco1 | -109*
O=c1oc2ccccc2cc1-c1cn2ccccc2n1 | 98
Clc1ccc(-c2ncc3ccccn23)cc1 | -104*
O=C1OCCC1Sc1nnc(-c2ccc(Cl)cc2Cl)o1 (stereo not given) | 90
O=C(Nc1ccc(Cl)cc1)c1ccc(OCC2CCCO2)cc1 (stereo not given) | -202*
Cc1ccc(OCC(=O)Nc2ccc3c(c2)nc(CCN2CCN(C)CC2)n3C)cc1 | 105
Cc1ccc(C(=O)Nc2cnc3sc(C)nn3c2=O)cc1 | -100*
O=C(Nc1ccccc1Cl)c1ccc2nccnc2c1 | -96*
COc1cccc(NC(=O)c2cnsn2)c1 | -97*
O=C(CSc1ccccc1)NCc1ccccc1 | -69*
CCc1cccc2c1Sc1ccccc1CC2N1CCNCC1 (stereo not given) | 104
COc1cc(CCC(C)=O)ccc1OC(=O)c1c(F)cccc1Cl | -185*
O=C(Oc1ccccc1/C=C\C(=O)c1cc2ccccc2o1)c1ccccc1 | -300*
Cn1c(SCC(=O)c2ccccc2)ncc(C(=O)Nc2ccccc2)c1=O | -67*
O=C(Nc1ccccc1Br)c1ccc(N2CCCC2=O)cc1 | -124*
Cc1cc(C)c2c(N)c(C(=O)N/N=C/c3cccs3)sc2n1 | -140*
COc1ccc(NC(=O)C(=O)c2cn(CC(=O)N3CCCC3)c3ccccc23)cc1 | 105
COC(=O)CCC(=O)c1oc2ccc(OC)cc2c1N | -62*
COc1ccc(-c2nc(-c3cccnc3)no2)cc1OC | -132*
CCn1c(C)cc(/C=C2/NC(=O)N(c3ccccc3)C2=O)c1C | -153*
Nc1cc(C2CCCC2)nn1-c1ccccc1 | -128*
Cc1nnc(CN(C)C(=O)c2cc(COc3ccc(F)cc3Cl)on2)o1 | -100*
CCCC(=O)c1ccc(-c2ccccc2)cc1 | -70*
COc1cc(C)ccc1OCc1cc(C(=O)NC(C)Cn2cncn2)no1 (stereo not given) | -155*
